eIF4H inh = inhibitors of RNA binding by human eIF4H | eIF4H fluorescence polarization binding assay | 0.94% of 290,000 active | inhibition, % at 35 µM | Q15056;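 note: calls also rest on retests at 20 µM and on dose response follow-up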
PABP1 MLLE inh = inhibitors of microRNA-mediated deadenylation, human PABP1 MLLE binding | P11940 | GST-MLLE / FITC-PAM2 fluorescence polarization | inhibition, % at 20 µM | 0.36% of 360,000 active | AID 588489; in the data active = inhibition above about 35%, passing the limit was not always enough
eIF4E 4G PPI = blocks eIF4E binding to eIF4G. TR-FRET eIF4E-eIF4GI(517-606) binding, 2 h. inhibition, % at 21.7 µM. 0.37% of 220,000 active;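 active = inhibition above about 30%, limit read from the data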
PABP polyA inh = blocks human PABP binding to poly(A) RNA; P11940; 1% of 290,000 active; calls only at 35 µM; fluorescence polarization;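 note: calls also rest on retests at 20 µM and on dose response follow-up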
EBV gp42 block = EBV gp42 inhibition. Fluorescence polarization binding assay, mP read-out. inhibition, % (tested at 21.74 µM). 0.42% of 220,000 active; in the data active = inhibition above about 50%
Each line names hits and unclear results; the compound was inactive in the other large screens. Rows were chosen to be rich in hits. Some 1.7% of all compounds tested hit in one or more screens of this group. Unless noted, the rule behind the calls is not given here.

CC(=O)NNC(=O)CN1C(=O)/C(=C/c2ccccc2)SC1=S	PABP1 MLLE inh 50
C=CCn1c(SCC(=O)NC2CCCC2)nc2scc(-c3ccco3)c2c1=O	eIF4H inh 70.8, PABP polyA inh active
COC(=O)C1(C)CCCC2(C)c3cc(OC)ccc3C(=O)C(Br)C12 (configuration not stated)	none (no result: eIF4H inh, eIF4E 4G PPI, PABP polyA inh, EBV gp42 block)
O=C(COc1ccccc1C(=O)N/N=C\c1ccc(O)c(O)c1)N/N=C/c1ccc(O)c(O)c1	eIF4H inh 74, PABP polyA inh active
CCCC(=O)NCc1ccc2c(c1)cc(C)n2C	none
O=C1/C(=C/c2cccs2)CCC/C1=C\c1cccs1	eIF4H inh 72, PABP polyA inh active (no result: eIF4E 4G PPI, EBV gp42 block)
CC(C)c1cc(C(C)C)c(S(=O)(=O)N2CCNCC2)c(C(C)C)c1	none (no result: eIF4H inh, eIF4E 4G PPI, PABP polyA inh, EBV gp42 block)
Nc1nc2ccc([N+](=O)[O-])cc2[nH]1	none
CCOc1ccc(Cn2c3ccc(OC)cc3c3nc4ccccc4nc32)cc1OC	eIF4H inh inconclusive, EBV gp42 block 56.0
CCCCCCn1c(=O)[nH]c2c(c1=O)CCC2	none
CCc1cc2c(=O)nc3n(c2s1)Cc1ccccc1/C3=C(/O)c1cccc([N+](=O)[O-])c1	eIF4H inh 52, PABP polyA inh active
CCOC(=O)Cn1c2ccc(OC)cc2c2nc3ccccc3nc21	eIF4H inh inconclusive, PABP polyA inh inconclusive, EBV gp42 block 63.9
CC(C)CC(=O)Nc1cccc(C(C)O)c1 (configuration not stated)	eIF4H inh active, PABP polyA inh active (no result: PABP1 MLLE inh)
Cc1c(CCC(=O)O)c(=O)oc2c(C)c3occ(-c4ccc(Br)cc4)c3cc12	eIF4H inh 72, PABP polyA inh active (no result: eIF4E 4G PPI, EBV gp42 block)
Cc1ccccc1C1C(C#N)=C2N=C(N)c3c(sc4c3CCCCC4)N2C2=C1C(=O)CCC2 (configuration not stated)	eIF4H inh 78.3, PABP polyA inh active
CC(=O)N1c2ccc(S(=O)(=O)N(C)CC(=O)NC3CCCCC3C)cc2CC1C (configuration not stated)	none (no result: eIF4H inh, eIF4E 4G PPI, PABP polyA inh, EBV gp42 block)
CC(=O)c1cccc(NC(=S)NC(=O)c2ccccc2C)c1	none
CC(=O)c1cccc(N=Nc2c(-c3ccccc3)[nH]n(-c3ccccc3)c2=O)c1	none
O=C(Nc1ccc(S(=O)(=O)NCc2ccccc2)cc1)c1ccc(Br)o1	none
C/C(CC(=O)Nc1ccc([N+](=O)[O-])cc1)=N\NC(=O)c1ccccc1O	eIF4H inh 82 (no result: eIF4E 4G PPI, EBV gp42 block)
O=c1cc(O)c2ccc(O)cc2o1	none
COc1ccccc1N(CC(=O)NCCSCc1ccccc1Cl)S(C)(=O)=O	none (no result: eIF4E 4G PPI, EBV gp42 block)
CC1(C(=O)NS(=O)(=O)C2CC2)CCCN(C(=O)c2cccc(Cl)c2)C1 (configuration not stated)	none (no result: eIF4H inh, eIF4E 4G PPI, PABP polyA inh, EBV gp42 block)
Cc1ccc(N=Nc2c(N)[nH]n3c(=O)cc(-c4ccccc4)nc23)cc1	EBV gp42 block 62.9
Cc1ccc(CN2C(=O)N/C(=C\c3cccn3-c3cccc(C(=O)O)c3)C2=O)cc1	PABP polyA inh active
CNc1sc(C(=O)c2ccccc2F)c(N)c1-c1nc2ccccc2s1	PABP1 MLLE inh 41
CCCCCn1c(N)c(-c2nc3ccccc3o2)c2c([N+](=O)[O-])nn(C)c(=O)c21	eIF4H inh 74.2, EBV gp42 block 69.1
C/C=C(\C)C(=O)NCCN1C2=NC[C@H](C(C)C)N2C[C@@H]1Cc1ccc(OC)cc1	PABP polyA inh active
CNc1cccc2c1C(=O)c1ccccc1C2=O	eIF4H inh 78, PABP1 MLLE inh 41, PABP polyA inh active, EBV gp42 block 78
O=C(Cc1cccs1)NNC(=O)c1ccc(F)cc1	eIF4H inh inconclusive, PABP polyA inh active
O=C1OC(C(Cl)(Cl)Cl)Nc2ccccc21 (configuration not stated)	none (no result: eIF4H inh, eIF4E 4G PPI, PABP polyA inh, EBV gp42 block)
NNC(=O)C12CC3CC(C1)CC(n1ncnn1)(C3)C2	none
CCn1c(SCC(=O)Nc2ccc(N3CCOCC3)cc2)nnc1C1CC1	none (no result: eIF4H inh, eIF4E 4G PPI, PABP polyA inh, EBV gp42 block)
CC(=O)c1cccc(NC(=S)NC(=O)c2ccccc2Br)c1	PABP1 MLLE inh 36
Cc1cc2nc(-c3cccc(NC(=O)c4ccc(Br)o4)c3)oc2cc1C	eIF4H inh active, PABP polyA inh active
Cc1ccc(-c2cc(-c3ccco3)c3c(N)c(C(=O)NN)oc3n2)cc1	eIF4H inh inconclusive, PABP polyA inh inconclusive
CCCNC(=O)c1onc(CS(=O)(=O)c2cc(C)cc(C)c2)c1C(=O)NCCC	none (no result: eIF4H inh, eIF4E 4G PPI, PABP polyA inh, EBV gp42 block)
Cc1nc(C(F)(F)F)ccc1C(=O)N1CCC1(C)C(=O)NS(=O)(=O)c1cccc(C#N)c1 (configuration not stated)	none (no result: eIF4H inh, eIF4E 4G PPI, PABP polyA inh, EBV gp42 block)
CN1CCc2cccc3c2[C@@H]1Cc1ccc(O)c(O)c1-3	PABP1 MLLE inh 46
COc1ccccc1-c1csc(C(NC(C)=O)c2ccccc2)n1 (configuration not stated)	none (no result: eIF4H inh, eIF4E 4G PPI, PABP polyA inh, EBV gp42 block)
CCOC(=O)/C(C#N)=C/C1=C(N2CCOCC2)C(C)(C)OCC1	none
COc1ccccc1N1CCN(S(=O)(=O)c2ccc3c(c2)NC(=O)C(C)S3)CC1 (configuration not stated)	none (no result: eIF4E 4G PPI, EBV gp42 block)
O=S(=O)([N-]c1nc2ccccc2nc1-[n+]1ccccc1)c1ccc(Cl)cc1	none
CO/N=C/c1ccc(OC)c(Oc2nc(OC)cc(OC)n2)c1	none
NNc1nc2sc3c(c2c(=O)n1Cc1ccccc1)CCC3	eIF4H inh 64, PABP polyA inh active
O=C(/C=C\c1ccco1)c1ccc(NC(=O)c2ccco2)cc1	eIF4H inh inconclusive, PABP polyA inh active
CCCc1nc2sc3c(SCC(=O)NCc4ccco4)ncnc3c2c2c1CCC2	eIF4H inh 78, PABP polyA inh active
O=c1oc(-c2cccs2)nc2sc3c(c12)CCC3	none
O=C(NN=Cc1ccc(O)c(O)c1)c1ccccc1	none (no result: eIF4H inh, eIF4E 4G PPI, PABP polyA inh, EBV gp42 block)
O=C(O)CCCCCN1C(=O)C(O)=C(C(=O)/C=C/c2ccccc2)C1c1ccccc1[N+](=O)[O-] (configuration not stated)	PABP1 MLLE inh 47
COc1ccc(NC(=O)C2(C)CCCN(C(C)C)C2)cc1OC (configuration not stated)	none (no result: eIF4H inh, eIF4E 4G PPI, PABP polyA inh, EBV gp42 block)
COc1cc(-c2noc(C)c2/C=C/c2ccc(C(=O)O)cc2)cc(OC)c1OC	eIF4H inh 100, PABP polyA inh active (no result: eIF4E 4G PPI, EBV gp42 block)
CCC(=O)OC1(C)C(=O)C2=COC(c3ccc(OC)cc3)=CC2=C(Br)C1=O (configuration not stated)	eIF4H inh inconclusive, PABP polyA inh inconclusive
O=C(OCc1cc(=O)n2ccsc2n1)C1(c2ccccc2)CC1	none (no result: eIF4H inh, eIF4E 4G PPI, PABP polyA inh, EBV gp42 block)
COc1ccc(-c2c(N)cnc(C(=O)O)c2C)c(OCc2ccccc2)c1OC	none (no result: eIF4H inh, eIF4E 4G PPI, PABP polyA inh, EBV gp42 block)
CC(C)CN1CCNC(=O)C1CC(=O)NCCCN1CCCc2ccccc21 (configuration not stated)	PABP polyA inh active
CC(C)(C)C1COc2ccccc2N1C(=O)c1cccc(Cl)c1 (configuration not stated)	none (no result: eIF4E 4G PPI, EBV gp42 block)
c1ccc(-c2nn3c(Cn4nnc5ccccc54)nnc3s2)nc1	eIF4H inh 70
COC(=O)CCC(C)C1CCC2C3CCC4CC(O)CCC4(C)C3=CC(=O)C12C (configuration not stated)	none (no result: eIF4H inh, eIF4E 4G PPI, PABP polyA inh, EBV gp42 block)
CCOC(=O)CNc1ccc2c(c1)OCO2	eIF4H inh inconclusive, PABP polyA inh active
CC(Cc1ccccc1)C(=O)N[C@@H](CO)Cc1ccccc1 (some centres not stated)	eIF4H inh active, PABP polyA inh active
CC1=C(C(=O)N(C)C)CC(CC(=O)NCCCN(C)C)C(=O)N1Cc1ccccc1 (configuration not stated)	none (no result: eIF4H inh, eIF4E 4G PPI, PABP polyA inh, EBV gp42 block)
CCOC(=O)Nc1cc(OC)cc2ccc(C)nc12	none (no result: eIF4H inh, eIF4E 4G PPI, PABP polyA inh, EBV gp42 block)
COc1cc2c(cc1OC)C(c1cc(Br)ccc1F)N(C(=O)CCl)CC2 (configuration not stated)	none (no result: eIF4E 4G PPI, EBV gp42 block)

Assay outcomes: PubChem, several laboratories
